Assay outcomes from PubChem.
Mtb bLac sens: beta-lactam sensitization of Mtb H37Rv. M. tuberculosis H37Rv growth with meropenem, percent inhibition. inhibition, % at 25 µM. 330,000 tested, 0.27% active. AID 434955; call rule not given here;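 note: growth measured after seven days incubation then overnight dye step; 0% = bacteria only wells and 100% = bacteria with antibiotic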
Rv3671c protease: inhibits the M. tuberculosis serine protease Rv3671c; P9WHR9; inhibition, % at 5.96 µM; 320,000 tested, 0.048% active; in the data active = inhibition above about 38%;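 note: extracellular domain of Rv3671c used as enzyme; 0% = enzyme with DMSO and 100% = no enzyme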
Target sequence (P9WHR9 whole entry, looked up, the tested form may be a part): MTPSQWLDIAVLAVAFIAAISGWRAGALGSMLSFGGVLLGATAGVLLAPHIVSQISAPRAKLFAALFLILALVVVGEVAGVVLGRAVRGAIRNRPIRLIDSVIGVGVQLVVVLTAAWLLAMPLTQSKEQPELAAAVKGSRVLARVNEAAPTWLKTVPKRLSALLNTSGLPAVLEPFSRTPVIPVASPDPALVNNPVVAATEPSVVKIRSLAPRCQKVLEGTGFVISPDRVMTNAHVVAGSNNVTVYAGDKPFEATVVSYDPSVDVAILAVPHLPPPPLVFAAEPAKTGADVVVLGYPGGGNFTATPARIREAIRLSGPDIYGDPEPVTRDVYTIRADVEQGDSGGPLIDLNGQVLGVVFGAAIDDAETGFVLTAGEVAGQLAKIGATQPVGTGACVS
UGM FP inh: blocks M. tuberculosis UGM enzyme; purified UGM, fluorescence polarization probe displacement; 320,000 tested, 0.06% active; AID 504406; inhibition, % at 10 µM; in the data active = inhibition above about 10%, passing the limit was not always enough
GDH-TPI counter-1: GDH-TPI coupled enzyme inhibition counter-screen; GDH-TPI coupled enzyme counterscreen, NADH absorbance; inhibition, % at 4.8 µM; 360,000 tested, 1.2% active; AID 588335; in the data active = inhibition above about 30%;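 note: 0% = DMSO wells and 100% = wells lacking the enzyme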
Mtb FBA inh: Mtb fructose-bisphosphate aldolase inhibition; inhibition, % at 1 µM; purified M. tuberculosis FBA, fluorescence read-out; P9WQA3; 360,000 tested, 2.3% active;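 note: 0% = vehicle and 100% = reference inhibitor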
Mtb FBA inh conf: Mtb FBA inhibition, confirmed; inhibition, % at 1 µM; 5,600 tested, 78% active; AID 651616; shares compounds with Mtb FBA inh; purified M. tuberculosis FBA, fluorescence read-out;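 note: 0% = vehicle wells and 100% = reference inhibitor wells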
GDH-TPI counter-2: GDH-TPI inhibition counter-screen for FBA inhibitors; shares compounds with Mtb FBA inh; GDH-TPI coupled enzyme counterscreen, fluorescence; inhibition, % at 1 µM; 5,600 tested, 81% active; AID 652141; in the data active = inhibition above about 10%
Numbers without * were called inactive; x = not tested or not shown; + = active, no number. Sampled rows, rich in hits. Any-hit rate of the full collection: about 3.5%. Cut-off read from the data, not from the text of the source, unless noted: active = inhibition above about 27%; inactive = the rest.

SMILES	Mtb bLac sens	Rv3671c protease	UGM FP inh	GDH-TPI counter-1	Mtb FBA inh	Mtb FBA inh conf	GDH-TPI counter-2
O=C(Nc1ccccn1)c1ccc(Br)c(S(=O)(=O)N2CCCC2)c1	-7.2	-5.7	-4.4	4.5	-2.3	x	x
Cn1ccc2c(-c3ccc4c(c3)OCCO4)cc3c(c21)C1CCC3O1 (stereo not given)	x	x	x	x	109.0*	1.0	-4.3
CC(C)c1ccc(C2NC(=O)c3ccccc3O2)cc1 (stereo not given)	-4.1	-4.6	-4.6	-4.5	-1.1	x	x
COc1cccc(-c2cc(C(=O)NC3CC3)c3ccccc3n2)c1	1.4	5.2	-2.0	10.0	-1.2	x	x
CCc1cc(=O)oc2cc(OCC(=O)N3CC[C@@]4(O)CCCC[C@H]4C3)ccc12	-7.5	0.5	-2.7	28.4	30.3*	64.2*	48.4*
COCCNC(=S)NCCc1ccc(Cl)cc1Cl	6.6	-11.3	-3.4	-1.6	-1.6	x	x
CCCSc1ccccc1C(=O)N1CCN(C(=O)c2ccco2)CC1	2.2	0.1	-1.4	11.6	54.9*	+	+
Cc1cc(NC(=O)c2coc(=O)c(Br)c2)ccc1C(C)C	-0.5	-1.5	2.9	12.5	49.4*	+	+
CNS(=O)(=O)c1cn(CC(=O)NCc2ccc(N(C)C)cc2)cc1S(=O)(=O)NC	6.8	-5.3	-0.5	5.6	0.7	x	x
CC1(C)Cc2nc3oc4c(NCc5ccccc5)ncnc4c3cc2CO1	-2.5	-4.3	-1.1	-5.3	60.1*	46.8*	44.4*
C#CCOc1ccc2c3c(c(=O)oc2c1)CCCC3	-1.8	-3.3	-0.9	-2.5	45.8*	+	+
CCCN(CC(=O)Nc1ccccc1C)C(=O)c1ccc(-c2ccc(C(C)=O)cc2)o1	-14.6	0.6	-2.2	31.3*	73.2*	-4.3	-14.7
CCCNC(=O)c1oc2ccc3c(c2c1C)C=CC(C)(C)O3	90.7	-7.4	-0.9	3.8	16.0	x	x
COc1cc(/C=C\C(=O)Nc2cc(=O)n(C)c(=O)n2C)cc(OC)c1OC	-9.7	3.1	-3.6	25.2	-2.7	x	x
c1ccc(Oc2ccc(-c3ccn[nH]3)cc2)cc1	2.7	-1.8	-0.8	-2.6	-1.8	x	x
CN(Cc1ccc(F)cc1)C(=O)CNC(=O)c1cccs1	1.8	-9.1	-0.8	3.5	63.9*	0.9	-5.4
CCOC(=O)Nc1cc2c(C)cc(=O)oc2cc1C	-8.3	-5.0	2.1	7.8	28.4*	53.6*	42.0*
O=C(NCc1ccccn1)c1coc(=O)c(Br)c1	-3.9	2.3	1.3	12.2	78.4*	-4.4	-5.8
COc1cccc(N2CC(O)=C(c3nc4ccccc4c(=O)[nH]3)C2=N)c1	-4.5	-10.4	0.9	33.3*	77.4*	51.0*	50.2*
N#CCc1ccc(Oc2ncc(C(F)(F)F)cc2Cl)cc1	5.2	-4.1	1.2	-0.3	43.7*	122.6*	101.7*
Cc1c(C)c2ccc(OCC(=O)c3ccccc3)cc2oc1=O	-7.8	2.5	0.7	18.4	2.0	x	x
Cc1c(O)c(CN(C)C)cc2c1oc(=O)c1ccccc12	20.8	13.2	-0.1	20.0	1.5	x	x
COc1ccc(CNC(=O)c2ccc3c(c2)N(C)CCS3)cc1	-4.1	7.6	2.3	19.9	51.9*	86.2*	59.1*
COc1cc2nc(N3CCNCC3)nc(N)c2cc1OC	-13.0	-2.9	-2.7	3.9	56.2*	8.1	-2.6
COc1ccc(OC)c(S(=O)(=O)CC(O)CS(=O)(=O)c2ccccc2)c1 (stereo not given)	-1.6	-1.2	0.5	-2.8	-1.6	x	x
SMILES	Mtb bLac sens	Rv3671c protease	UGM FP inh	GDH-TPI counter-1	Mtb FBA inh	Mtb FBA inh conf	GDH-TPI counter-2
CCOC(=O)c1sc2nc(C)nc(NCc3cccnc3)c2c1C	-0.8	-7.1	0.3	0.0	43.8*	107.5*	87.9*
CCCNS(=O)(=O)c1cccc(C(=O)OCc2cc(=O)oc3cc(OC)ccc23)c1	1.5	-22.9	-0.6	11.1	38.0*	76.4*	58.8*
Cc1c(Cc2ccccc2)c(=O)oc2cc(OCc3ccc(C(=O)O)cc3)ccc12	-3.3	1.5	-7.7	9.9	16.6	x	x
O=C(O)C(Oc1ccc2c3c(c(=O)oc2c1)CCC3)c1ccccc1 (stereo not given)	-5.8	-1.0	1.6	22.0	69.2*	3.5	-4.6
CCC(CC)C(=O)Nc1nnc(SCC(=O)NC(C)(C)C)s1	9.2	4.5	-4.0	2.8	0.0	x	x
CC(C)(C)c1ccc(CC(=O)N2CCC2(C)C(=O)Nc2cccc3cccnc23)cc1 (stereo not given)	x	x	x	0.4	-1.1	x	x
